A selection: hits, their analogues and other compounds. The true share with any hit is near 3.6%.
mHTT-CaM PPI inh: mutant huntingtin-calmodulin interaction inhibitors – biochemical, AlphaScreen, primary screen. P42858. inhibition, % at 15 µM. 3.6% of 190,000 active. AlphaScreen His-mHTT/GST-CaM binding, luminescence;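 also: 0% = both proteins with DMSO and 100% = one protein alone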
Target sequence (P42858 whole entry, looked up, stated change not applied): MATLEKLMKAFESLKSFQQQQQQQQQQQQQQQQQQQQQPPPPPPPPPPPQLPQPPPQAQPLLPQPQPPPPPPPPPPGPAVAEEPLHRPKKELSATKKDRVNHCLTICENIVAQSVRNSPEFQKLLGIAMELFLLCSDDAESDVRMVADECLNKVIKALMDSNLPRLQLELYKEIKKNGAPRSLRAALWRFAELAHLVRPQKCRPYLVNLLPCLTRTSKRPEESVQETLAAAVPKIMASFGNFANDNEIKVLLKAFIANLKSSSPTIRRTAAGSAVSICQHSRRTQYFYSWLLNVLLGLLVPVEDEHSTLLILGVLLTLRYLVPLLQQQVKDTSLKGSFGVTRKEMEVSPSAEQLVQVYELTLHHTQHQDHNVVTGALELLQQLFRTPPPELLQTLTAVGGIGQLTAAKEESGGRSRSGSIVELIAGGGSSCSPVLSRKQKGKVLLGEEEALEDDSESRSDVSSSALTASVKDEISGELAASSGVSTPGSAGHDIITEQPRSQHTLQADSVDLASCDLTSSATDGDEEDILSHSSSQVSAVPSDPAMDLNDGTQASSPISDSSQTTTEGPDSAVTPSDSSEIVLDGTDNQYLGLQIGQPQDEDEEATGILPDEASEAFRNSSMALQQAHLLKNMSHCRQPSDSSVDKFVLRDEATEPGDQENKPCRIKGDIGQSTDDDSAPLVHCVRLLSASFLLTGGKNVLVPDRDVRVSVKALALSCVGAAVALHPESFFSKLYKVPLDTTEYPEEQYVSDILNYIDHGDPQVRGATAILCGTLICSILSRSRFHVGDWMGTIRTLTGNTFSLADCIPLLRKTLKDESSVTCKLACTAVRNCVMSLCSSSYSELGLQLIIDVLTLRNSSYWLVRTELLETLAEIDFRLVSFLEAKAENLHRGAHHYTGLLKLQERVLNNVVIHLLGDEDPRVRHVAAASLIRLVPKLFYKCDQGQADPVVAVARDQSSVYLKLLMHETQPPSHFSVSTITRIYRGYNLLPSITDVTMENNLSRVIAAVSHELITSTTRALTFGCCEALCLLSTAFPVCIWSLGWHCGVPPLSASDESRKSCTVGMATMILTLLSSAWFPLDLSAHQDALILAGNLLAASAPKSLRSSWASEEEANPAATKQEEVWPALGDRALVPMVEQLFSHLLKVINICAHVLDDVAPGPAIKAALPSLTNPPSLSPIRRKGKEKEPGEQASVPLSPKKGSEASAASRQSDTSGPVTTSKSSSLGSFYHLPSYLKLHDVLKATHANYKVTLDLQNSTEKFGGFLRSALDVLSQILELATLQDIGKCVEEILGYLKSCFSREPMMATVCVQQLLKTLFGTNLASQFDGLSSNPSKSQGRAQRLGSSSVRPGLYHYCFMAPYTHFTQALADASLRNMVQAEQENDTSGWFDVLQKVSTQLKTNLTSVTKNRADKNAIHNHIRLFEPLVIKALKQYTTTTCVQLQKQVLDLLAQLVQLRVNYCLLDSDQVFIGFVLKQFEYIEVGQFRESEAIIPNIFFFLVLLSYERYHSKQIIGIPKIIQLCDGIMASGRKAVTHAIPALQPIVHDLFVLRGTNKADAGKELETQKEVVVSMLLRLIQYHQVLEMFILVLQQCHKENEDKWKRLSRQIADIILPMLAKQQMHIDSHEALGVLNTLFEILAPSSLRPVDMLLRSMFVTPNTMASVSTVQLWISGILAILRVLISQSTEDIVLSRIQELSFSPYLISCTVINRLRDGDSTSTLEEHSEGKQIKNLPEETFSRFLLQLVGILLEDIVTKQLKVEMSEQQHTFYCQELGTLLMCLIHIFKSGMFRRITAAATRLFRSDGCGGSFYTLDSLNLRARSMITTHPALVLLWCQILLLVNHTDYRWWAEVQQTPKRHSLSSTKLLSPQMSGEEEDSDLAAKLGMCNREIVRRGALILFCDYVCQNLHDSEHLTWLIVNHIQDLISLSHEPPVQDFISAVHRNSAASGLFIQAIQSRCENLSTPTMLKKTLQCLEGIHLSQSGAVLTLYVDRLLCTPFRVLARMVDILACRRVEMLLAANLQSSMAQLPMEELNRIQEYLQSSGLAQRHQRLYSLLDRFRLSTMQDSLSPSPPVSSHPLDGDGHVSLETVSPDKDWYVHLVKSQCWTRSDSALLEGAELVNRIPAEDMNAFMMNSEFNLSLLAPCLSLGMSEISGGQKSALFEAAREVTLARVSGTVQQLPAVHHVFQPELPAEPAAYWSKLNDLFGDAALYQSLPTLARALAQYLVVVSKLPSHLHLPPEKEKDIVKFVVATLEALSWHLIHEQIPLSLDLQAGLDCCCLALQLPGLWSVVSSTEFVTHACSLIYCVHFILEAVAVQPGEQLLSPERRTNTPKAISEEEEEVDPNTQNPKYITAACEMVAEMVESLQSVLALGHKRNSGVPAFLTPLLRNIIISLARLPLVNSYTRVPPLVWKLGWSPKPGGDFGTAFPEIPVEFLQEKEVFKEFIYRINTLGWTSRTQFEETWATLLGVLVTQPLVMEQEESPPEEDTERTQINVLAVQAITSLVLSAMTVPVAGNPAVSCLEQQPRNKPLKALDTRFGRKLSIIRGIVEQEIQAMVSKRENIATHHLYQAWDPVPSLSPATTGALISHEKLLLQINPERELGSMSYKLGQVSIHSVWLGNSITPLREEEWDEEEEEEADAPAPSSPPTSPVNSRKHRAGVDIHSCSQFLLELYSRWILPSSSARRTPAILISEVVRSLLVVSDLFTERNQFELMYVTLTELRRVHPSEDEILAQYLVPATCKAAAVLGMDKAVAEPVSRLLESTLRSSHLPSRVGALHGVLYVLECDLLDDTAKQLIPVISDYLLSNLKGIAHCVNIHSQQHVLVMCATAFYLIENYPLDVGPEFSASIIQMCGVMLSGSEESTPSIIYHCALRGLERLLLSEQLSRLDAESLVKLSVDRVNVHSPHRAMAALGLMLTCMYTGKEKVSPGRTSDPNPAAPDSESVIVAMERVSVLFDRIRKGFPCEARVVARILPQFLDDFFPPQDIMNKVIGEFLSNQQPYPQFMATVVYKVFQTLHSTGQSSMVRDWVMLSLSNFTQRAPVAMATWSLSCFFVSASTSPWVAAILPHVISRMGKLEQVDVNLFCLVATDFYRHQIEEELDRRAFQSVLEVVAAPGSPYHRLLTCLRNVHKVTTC
Pf apPOL block: Pf-apPOL inhibitors, biochemical, fluorescence; Plasmodium falciparum apicoplast DNA polymerase (apPOL); Recombinant Pf-apPOL, molecular beacon fluorescence, 1.5 h; inhibition, % at 10 µM; 0.25% of 210,000 active
* = called active by the depositor. Rule as the data show it: active = inhibition above about 50%; inactive = the rest.

`COCCN1CC(C(=O)NCc2cccc(C)c2)CC1=O` (centres undefined) gave mHTT-CaM PPI inh -5 and Pf apPOL block -5.
For CC(C)(C)NC(=O)c1ccccc1N(Cc1ccccc1)S(=O)(=O)c1ccccc1 the results were mHTT-CaM PPI inh 4 and Pf apPOL block 2.
For O=C(c1cccc(Cl)c1)N1CCC(=O)N([C@H](COCc2ccccc2)Cc2ccccc2)CC1 the results were mHTT-CaM PPI inh 66* and Pf apPOL block -4.
For N#Cc1ccc(C(=O)NCC2CCN(c3cc(-c4ccncc4)[nH]n3)CC2)cc1 the results were mHTT-CaM PPI inh 19 and Pf apPOL block -4.
Screening CCCNC(=O)c1cncc(-c2cccc(C)c2C)c1 returned mHTT-CaM PPI inh -6 and Pf apPOL block 1.
Cc1cc(=O)[nH]c(-n2nc(C)cc2N)n1 was read as mHTT-CaM PPI inh 98* and Pf apPOL block -125.
For COc1ccc(NC(=O)N2CCCN(C3CCN(Cc4ccc(F)cc4)C3=O)CC2)cc1 (centres undefined) the results were mHTT-CaM PPI inh 4 and Pf apPOL block -5.
COCC(C)NC(=O)Cc1cccs1 (centres undefined) was read as mHTT-CaM PPI inh -3 and Pf apPOL block -5.
`CCCN(C)Cc1nc2nc(C)cc(N3CCCCC3)n2n1` gave mHTT-CaM PPI inh 7 and Pf apPOL block -6.
Cc1cccc(CC(=O)N2CCc3c(nc4cc(-c5ccccc5)[nH]n4c3=O)C2)c1 was read as mHTT-CaM PPI inh 74* and Pf apPOL block -6.
For CC1=NOC(=O)/C1=C/c1ccccc1OCc1ccccc1Cl the results were mHTT-CaM PPI inh 4 and Pf apPOL block -2.
`CC(NC(=O)c1ccc(-c2ccnc(N3CCCC3)n2)cc1)c1cccnc1` (centres undefined) gave mHTT-CaM PPI inh 19 and Pf apPOL block 3.
For COc1ccc(-c2nnc(NC(=O)c3ccc(S(=O)(=O)N4CCOCC4)cc3)o2)cc1 the results were mHTT-CaM PPI inh 6 and Pf apPOL block -6.
Cc1ccccc1C(=O)Nc1ccc(N2CCCC2)cc1 was read as mHTT-CaM PPI inh 34 and Pf apPOL block -34.
Screening CCc1ccc(-c2nc3cc(NC(=O)COc4ccc(OC)cc4)ccc3o2)cc1 returned mHTT-CaM PPI inh 6 and Pf apPOL block 6.
Screening O=C(Cc1cccc(F)c1)N1CCc2[nH]cnc2C1c1ccccn1 (centres undefined) returned mHTT-CaM PPI inh 70* and Pf apPOL block -8.
Screening C[C@@H](c1ccccc1)N1C[C@H](COCc2ccccc2)Oc2cc(N3CCC[C@H]3C(N)=O)ccc2S1(=O)=O returned mHTT-CaM PPI inh 6 and Pf apPOL block -6.
Screening Cc1cn2cc(-c3ccc(Cl)cc3)nc2s1 returned mHTT-CaM PPI inh -2 and Pf apPOL block -8.
Screening Cc1ccc(C)c(NS(=O)(=O)c2cn(C)c3ncccc23)c1 returned mHTT-CaM PPI inh 55* and Pf apPOL block 91*.
COc1cccc(CC(=O)Nc2nnc(C3CC(=O)N(c4ccccc4)C3)o2)c1 (centres undefined) was read as mHTT-CaM PPI inh 87* and Pf apPOL block -3.
Screening Cc1[nH]c2ccccc2c1SCCNC(=O)COc1ccc(Cl)cc1 returned mHTT-CaM PPI inh 84* and Pf apPOL block -9.
`COc1ccc(-c2cn3c(C(=O)NCc4cccs4)csc3n2)cc1` gave mHTT-CaM PPI inh 10 and Pf apPOL block -3.
For Cc1ccc(S(=O)(=O)Nc2ccc(NC(=O)C3CC=CCC3C(=O)O)cc2)cc1 (centres undefined) the results were mHTT-CaM PPI inh -3 and Pf apPOL block 3.
`COc1ccc(-n2cc(C(=O)N3CCN(c4ccc(F)cc4)CC3)c3ccccc3c2=O)cc1` gave mHTT-CaM PPI inh 78* and Pf apPOL block 3.
`O=C(O)c1nn(Cn2cccn2)cc1Cl` gave mHTT-CaM PPI inh -6.
O=C(c1cccc(N2CCNC(c3ccccc3)C2)n1)N1CCN(c2ccccc2)CC1 (centres undefined) was read as mHTT-CaM PPI inh 27 and Pf apPOL block 8.
For CC(C)c1ccc(C=C2Oc3cc(OC(=O)c4ccco4)ccc3C2=O)cc1 the results were mHTT-CaM PPI inh 20 and Pf apPOL block -1.
For Cn1c(N2CCC(C(=O)NCc3cccs3)CC2)cc(=O)n(C)c1=O the results were mHTT-CaM PPI inh 40 and Pf apPOL block -2.
Screening O=C(NCc1ccccc1)c1cc2c(s1)CCN(C(=O)c1ccc(F)cc1)C2 returned mHTT-CaM PPI inh 5 and Pf apPOL block 2.
NC1COS(=O)OC1c1ccc([N+](=O)[O-])cc1 (centres undefined) was read as mHTT-CaM PPI inh -6 and Pf apPOL block -2.
O=C(Nc1cccc2ccc(-n3ccnc3)nc12)c1ccc2c(c1)OCO2 was read as mHTT-CaM PPI inh -10 and Pf apPOL block 0.
`CC1=NN(c2ccccc2)C(=O)C1N=Nc1ccc([N+](=O)[O-])cc1` (centres undefined) gave Pf apPOL block -4.
`COC(=O)CNC(=O)NCCC1CCN(S(=O)(=O)c2ccc(C)cc2)CC1` gave mHTT-CaM PPI inh 39 and Pf apPOL block -5.
Screening CCNC(=O)N1CC(C(=O)NCC2CC2)CC(c2ccc(F)c(C)c2)C1 (centres undefined) returned mHTT-CaM PPI inh 44 and Pf apPOL block 9.
`CC(C)(C)c1ccc(/C=C2\C(=O)Nc3ccc(Cl)cc32)cc1` gave mHTT-CaM PPI inh 60* and Pf apPOL block -22.
Screening COc1ccc(C2C=C(c3ccc(Br)cc3)Nc3nnnn32)c(OC)c1OC (centres undefined) returned mHTT-CaM PPI inh 17 and Pf apPOL block -2.
Screening CCCCC(=O)NC(c1ccccc1OC)c1cc(Cl)c2cccnc2c1O (centres undefined) returned mHTT-CaM PPI inh 7 and Pf apPOL block -11.
O=S(=O)(c1ccc(-c2csc(=Nc3cccc(Cl)c3)n2CCO)cc1)N1CCCCC1 was read as mHTT-CaM PPI inh 51* and Pf apPOL block -7.
For CCS(=O)(=O)c1ncc(Cl)c(C(=O)Nc2ccc(Oc3ccccc3)cc2)n1 the results were mHTT-CaM PPI inh 98* and Pf apPOL block -3.
For Cc1ccc(C(=O)Nc2nc3c(s2)CN(S(=O)(=O)c2ccccc2)CC3)cc1 the results were mHTT-CaM PPI inh 24 and Pf apPOL block -2.
For COc1cc(-c2c(C#N)c(N)nc(SC)c2C#N)cc(OC)c1OC the results were mHTT-CaM PPI inh -2 and Pf apPOL block 0.
`Cc1ccc(C(=O)N2CCC(n3nc(-c4ccsc4)ccc3=O)CC2)s1` gave mHTT-CaM PPI inh 100* and Pf apPOL block -4.
CC(C)Oc1ccc(CN2CCc3nc(Nc4ccc5c(c4)OCO5)ncc3C2)cc1 was read as mHTT-CaM PPI inh 80* and Pf apPOL block 2.
Screening CN(C)C1(C)C(=O)c2ccccc2C1=O returned mHTT-CaM PPI inh -1 and Pf apPOL block -4.
Screening O=C(O)c1cccc(N=Cc2cccc([N+](=O)[O-])c2O)c1 returned mHTT-CaM PPI inh -3 and Pf apPOL block 83*.
For Cc1ccc(O)c(-c2nc3cc(C)ccc3o2)c1 the results were mHTT-CaM PPI inh 5 and Pf apPOL block 1.
Screening CC(=O)Nc1ccc(S(=O)(=O)Nc2ccc(Nc3ccccc3)cc2)cc1 returned mHTT-CaM PPI inh 83* and Pf apPOL block 1.

Bioassay records from PubChem.
